SMILES strings stand for the structures. Records with an inconclusive call do not appear. Calls of active or inactive are those of the source. The calls were made as follows: active = hit-call score of the fitted dose curve at least 0.9, where 1 is the maximum; inconclusive = response in the unintended direction; inactive = score below 0.9.

As usually defined, the AC50 is the midpoint of the concentration-response curve, whichever way the signal moves.

A short description of this assay: CCTE_Simmons_CellTiterGLO_HEK293T: Viability Assessment in CCTE's Assays for Thyroperoxidase (TPO) Inhibition, Simmons Lab (AID 2283665).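 As to AC50: cells exposed to compound for 24 h before readout; actives reduce ATP signal below DMSO vehicle meaning cytotoxicity.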 As for the experimental part:
CCTE_Simmons_CellTiterGLO_HEK293T is a cell-based, single-readout assay that uses HEK293T, a human kidney cell line, with measurements taken at 24 hours after chemical dosing in a 384-well plate.CCTE_Simmons_CellTiterGLO_HEK293T is the assay component measured from the CCTE_Simmons_CellTiterGLO_HEK293T assay. It is designed to make measurements of ATP content, a form of viability reporter, as detected with bioluminescence signals by Luciferase-coupled ATP quantitation technology. This is a secondary cytotoxicity assay to CCTE_Simmons_AUR_TPO to estimate a cellular tolerance limit.Data from the assay component CCTE_Simmons_CellTiterGLO_HEK293T was analyzed at the endpoint, CCTE_Simmons_CellTiterGLO_HEK293T, in the positive analysis fitting direction relative to DMSO as the negative control and baseline of activity. Using a type of viability reporter, measures of ATP content for loss-of-signal activity can be used to understand the viability. This assay was run in parallel with aeid 1508 as a means of indicating the range of chemical cytotoxicity or reactivity. To generalize the intended target to other relatable targets, this assay endpoint is annotated to the cell cycle intended target family, where the subfamily is cytotoxicity.
Human HEK293T cells (GenHunter; Nashville, Tennessee) were seeded overnight in 384-well, solid white assay plates (Greiner, BioExpress) at a density of 10 000 cells per well in 65 ul Dulbecco's Modified Eagle Medium (Life Technologies; Carlsbad, California) supplemented with 1% fetal bovine serum (HyClone; Logan, Utah). Test compounds were administered using the HDRT as described earlier to achieve a 0.5% final DMSO concentration. Cells were then incubated at 37C for 24 hr in a humidified 5% CO2 incubator. Cell Titer Glo (Promega; Madison, WI) reagent (25 ul) was then added by the BioTek MicroFlo and microplates were incubated at room temperature in the dark for 20min. Plates were read on a plate reader (FLUOStar Optima) using an endpoint luminescence protocol (top read). Three biological replicates of technical singles were run for every chemical concentration tested. A titrated range of DCNQ served as a positive control on each plate of the cytotoxicity screening assay.Test chemicals were administered as a titrated series of 8 concentrations from 5 nM up to 87.5 uM [final] for 24 hours prior to single endpoint detection. Three biological replicates of technical singles were run for every chemical concentration tested. Dimethylsulfoxide [DMSO] was used as the vehicle control. Dichlone [DCNQ] was used as the positive control and was administered as a titrated series of 8 concentrations from 1 nM up to 100 uM [final].
In general terms: Cellular ATP, detected with luciferase, serves as a proxy for viable cell number.
`COc1cc([N+](=O)[O-])ccc1N`: the AC50 is 19.1 µM (active).

Consider `CCc1cccc(CC)c1N(COC)C(=O)CS(=O)(=O)O`, for which the call was inactive. Turning to `Cc1cc(C(C)(C)C)c(O)c(C(C)(C)C)c1`, the AC50 is 24.5 µM (active). On to `CCCCCCCCCCCCOC(=O)c1cc(O)c(O)c(O)c1`, for which the AC50 was 5.48 µM (active). In the case of `Cc1[nH]nc2c1N=C(c1ccccc1Cl)c1cc([N+](=O)[O-])ccc1N2`, the AC50 was 15.2 µM (active). Still for that read-out and setting: then `Cc1cc(Cc2cc(C)cc(C(C)(C)C)c2O)c(O)c(C(C)(C)C)c1`, with 6.57 µM (active). `C[C@]12CC[C@@H]3c4ccc(O)cc4CC[C@H]3[C@@H]1C[C@@H](O)[C@@H]2O`: the result was inactive. Consider `NC(=NCCCCCCN=C(N)/N=C(\N)Nc1ccc(Cl)cc1)/N=C(\N)Nc1ccc(Cl)cc1`, for which the AC50 was 7.96 µM (active). Regarding `CCCCCCc1ccc(N)cc1`, the AC50 is 11.3 µM (active). As for `O=C1OC2(c3ccccc31)c1cc(I)c(O)c(I)c1Oc1c2cc(I)c(O)c1I`, the AC50 was 5.7 µM (active). For the compound `Cc1cc(C(=C2C=CC(=Nc3ccc(S(=O)(=O)O)cc3)C=C2)c2ccc(Nc3ccc(S(=O)(=O)O)cc3)cc2)cc(S(=O)(=O)O)c1N`, the compound was called inactive. Turning to `CN(Cc1cnc2nc(N)nc(N)c2n1)c1ccc(C(=O)N[C@@H](CCC(=O)O)C(=O)O)cc1`, the AC50 was 0.0489 µM (active). The same measure, in the same setting: the same measure for `CCCCCCCCCCCC`: 31.8 µM (active).
